# Measured values published in PubChem BioAssay AID720519 (National Center for Advancing Translational Sciences (NCATS), 2013).
# Records with an inconclusive call do not appear. Where a call stands in place of a potency, no number is given. Activity calls are given as the source filed them. Calls follow the shape of the dose curve; as a rule, active = well fitted activation curve with a large enough effect; inconclusive = small, poorly fitted or top-dose-only effect; inactive = flat fitted curve, though single readings scatter.
# Assay: qHTS for Inhibitors of Cell Surface uPA Generation: Confirmatory Assay for Cherry-picked Compounds
# Procedure, shortened: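 RAW 264.7 cells at 4000/well, incubated overnight, then treated with compounds. After 24 h at 37 C, viability was read by ATPlite luminescence. An increase in signal indicates blocked uPA-dependent LF entry.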
row,SMILES,Potency
1,CC1(NC(=O)CSc2nnc(-c3c[nH]c4ccccc34)n2C2CC2)CCS(=O)(=O)C1 (stereo not drawn),inactive
2,Cc1ccccc1S(=O)Cc1ccc(C(=O)N2CCN(C(=O)c3ccco3)CC2)o1 (stereo not drawn),inactive
3,COc1ccccc1CNC(=O)CCCn1nc(C)c2c(C)n(-c3ccccc3)nc2c1=O,inactive
4,Cc1ccc(N2C(=O)c3ccccc3C2(O)c2ccccc2)cc1 (stereo not drawn),inactive
5,CCCCCOC(=O)C1=C(C)NC(=O)NC1c1ccccc1 (stereo not drawn),inactive
6,O=C1NCCN1C(=O)N(c1ccccc1)c1ccccc1,inactive
7,O=C(NNC(=O)c1cccc(-n2cccc2)c1)c1ccc(F)cc1,inactive
8,CC1(C)CC2(CC(c3ccccc3)Oc3cc(O)ccc32)NC(=S)N1 (stereo not drawn),inactive
9,CCCCOc1ccc(S(=O)(=O)N2CCCCC2)cc1,inactive
10,CS(=O)(=O)c1ccc(Cl)c(NC(=O)COC(=O)CNC(=O)c2cccs2)c1,inactive
11,COc1ccc(-c2sc3ccccc3c2C#CCO)cc1,inactive
12,CCCCn1c(N)c(N(Cc2ccccc2OC)C(=O)COc2ccc(C)cc2)c(=O)[nH]c1=O,inactive
13,CC(=O)c1ccc(OCCCCOc2ccc(C(C)=O)cc2)cc1,inactive
14,Cc1nc(N2CCN(c3ccc(Cl)cc3)CC2)[nH]c(=O)c1C,inactive
15,O=C(c1cc(COc2ccc(F)cc2Cl)on1)N1CCCCCC1,inactive
16,CCC(NC(=O)Cc1c(C)c2c(cc(C)c3c(C)c(C)oc32)oc1=O)C(=O)O (stereo not drawn),inactive
17,CC1CCCCN1C(=O)CSc1nc2ncccc2[nH]1 (stereo not drawn),inactive
18,Cc1cc(C)n(CCCNC(=O)c2ccc(C)o2)n1,inactive
